Here are results for 28 compounds from PubChem BioAssay (NCI).

Each structure is given as a SMILES string. This is part of a sample that, as a whole, favours compounds with a hit. Of some 83,000 tested, about 20% had one in any assay.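 In brief: 96-well plates, 48 h treatment, single concentration, percent growth endpoint.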 Calls of active or inactive are those of the source. How the source made its calls: active means growth percent below 10; inactive means the rest.

The test system of this assay is MDA-MB-468 breast. The assay is described as follows: NCI-60 one-dose screen, 48 h (100 = growth as untreated, 0 = no growth, -100 = all killed). As to conditions: 10 µM unless noted.
Take `COc1cc(CC(=O)c2ccc(O)c(OC)c2)ccc1O`: the growth is 101% (inactive).

On to `COc1cc(C(=O)/C=C/c2c(C)n([O-])c3ccc(Cl)cc3[n+]2=O)cc(OC)c1OC`, for which the growth was 27.6% (inactive).

Consider `CCNc1nc(N2CC(=O)Nc3cc(OC)ccc32)c2ccccc2n1`, for which the growth is 1.34% (active).

In the case of `COc1ccc(-c2cc(-c3cccc(NS(C)(=O)=O)c3)nc(N)c2C#N)cc1`, the growth is 0.11% (active).

Turning to `O=C(NCCCNc1cc(-c2cn(-c3ccccc3)nc2-c2cccc(O)c2)ccn1)c1ccc(F)cc1`, the growth is -41.4% (active).

For `COc1cc(CC(=O)n2ncc3ccc(N)cc32)cc(OC)c1OC`, the growth is 94.8% (inactive).

On to `CC[C@@]1(O)C(=O)OCc2c1cc1n(c2=O)Cc2c-1nc1ccccc1c2/C=N/OC(C)(C)C`, for which the growth was -44.5% (active).

Take `CC1=C(/C=C/C(C)=C/C=C/C(C)=C/C(=O)Nc2ccc(O)cc2)C(C)(C)CCC1`: the growth was 30.1% (inactive).

Consider `O=C(O)CC1CCN(c2ccc3nnc(Cl)n3n2)CC1`, for which the growth is 101% (inactive).

Consider `c1ccc(-c2nc([P+](c3ccccc3)(c3ccccc3)c3ccccc3)c(N3CCOCC3)o2)cc1`, for which the growth is -22.5% (active).

For the compound `COC(=O)CNS(=O)(=O)c1ccc2c(c1)Cc1cc(S(=O)(=O)NCC(=O)OC)ccc1-2`, the growth was 84.9% (inactive).

For `O=[N+]([O-])c1ccc(N=Nc2ccccc2)cc1`, the growth was 109% (inactive).

Turning to `Nc1nc(N)c2c(n1)NC(c1cccc(Nc3ccnc4cc(C(F)(F)F)ccc34)c1)CC(c1ccc(Cl)cc1)=N2` (stereo not drawn), the growth is 21.5% (inactive).

With `CN(C)CCC(=O)c1ccc([N+](=O)[O-])cc1`, the growth was 86.5% (inactive).

With `CCN1C(=S)N(CC)C2Nn3c(s/c(=C4\C(=O)N(C)c5ccccc54)c3=O)=NC21` (stereo not drawn), the growth is 11.7% (inactive).

Consider `N=C(N)c1ccc(-c2ccc(-c3cc(Cl)cc(Cl)c3)o2)nc1`, for which the growth was -73.9% (active).

`Oc1c(Cl)cc(Cl)cc1C(c1cc(Cl)cc(Cl)c1O)C(Cl)(Cl)Cl`: the growth was -30.5% (active).

Take `COc1cccc(-c2nn(-c3ccccc3)cc2-c2ccnc(NCCCNS(=O)(=O)c3cccc(F)c3)c2)c1`: the growth was -10.1% (active).

Turning to `COc1ccc(-c2cc(=O)n(-c3nc4ccccc4[nH]3)[nH]2)cc1OC`, the growth was 83% (inactive).

For the compound `[2H]C([2H])([2H])Oc1ccc(F)cc1/C=C/C(=O)/C=C(O)/C=C/c1cc(F)ccc1OC([2H])([2H])[2H]`, the growth is 91.6% (inactive).

As for `COC(=O)c1ccc(Cn2cnc3c(N)ncnc32)cc1`, the growth was 106% (inactive).

With `CC1(C)[C@H](O)CC[C@]2(C)[C@@H]1CC[C@@]13C[C@@H](CC[C@H]12)[C@@](O)(CO)C3`, the growth was 106% (inactive).

In the case of `COc1ccc(-c2cc(NC(=O)Nc3ccc4ncsc4c3)no2)cc1`, the growth is 99.2% (inactive).

In the case of `CC(=O)Nc1nc(C(=O)N2N=C(C)/C(=C/c3ccc(Cl)cc3)C2=O)cs1`, the growth is 103% (inactive).

Regarding `Oc1ccc(Cc2ccc(O)c3ncccc23)c2cccnc12`, the growth is -16% (active).

As to `COc1cc(OCc2cccc(-c3ccc4c(c3)OCCO4)c2C)cc(OC)c1C=O`, the growth is 21.8% (inactive).

With `N#CC1=C(/N=C/c2ccccc2)Oc2c(ccc3ccccc23)C1c1ccc([N+](=O)[O-])cc1` (stereo not drawn), the growth is 102% (inactive).

Consider `O=C1c2cccc(NCCN=Cc3cc(O)ccc3O)c2C(=O)c2c(NCCN=Cc3cc(O)ccc3O)cccc21`, for which the growth was -85.8% (active).
